Results taken from PubChem BioAssay (NCI).
About 79,000 compounds went through this panel and 15% of them were active in at least one assay; those are over-represented in the sample as a whole. Unmarked numbers belong to inactive results. The source made the active and inactive calls. Cut-off read from the data, not from the text of the source: active = growth inhibition above about 70%; inactive = the rest.

Legend:
[1] = NCI Yeast Anticancer Drug Screen. Data for the rad52 strain (AID 147);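 note: 0% = growth of vehicle-treated control cultures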; conditions: S. cerevisiae rad52 mutant growth inhibition, stronger effect = higher value
How it was run: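 DNA repair-defective yeast; compound exposure; growth scored against vehicle controls.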

[2] = NCI Yeast Anticancer Drug Screen. Data for the rad50EPP+ strain (AID 151);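 note: 0% = growth of vehicle-treated control cultures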; conditions: S. cerevisiae rad50 mutant strain, stronger effect = higher value
How it was run: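 rad50EPP+ yeast treated with test compounds. Readout: growth vs vehicle control.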

[3] = NCI Yeast Anticancer Drug Screen. Data for the mgt1 strain (AID 153); conditions: S. cerevisiae mgt1 mutant growth inhibition, stronger effect = higher value
How it was run: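 Growth inhibition relative to vehicle controls was scored for the mgt1 yeast strain after compound exposure.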

[4] = NCI Yeast Anticancer Drug Screen. Data for the rad50 strain (AID 155);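 note: 0% = growth of vehicle-only cultures of the same strain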; conditions: S. cerevisiae rad50 strain growth inhibition, stronger effect = higher value
How it was run: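 Cells are treated with compound, grown, and their growth is then scored against vehicle-only cultures of the same repair-deficient yeast strain.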

[5] = NCI Yeast Anticancer Drug Screen. Data for the mec2-1 strain (AID 157); conditions: S. cerevisiae mec2-1 strain, stronger effect = higher value
How it was run: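 Growth inhibition is read against vehicle-treated controls after compound exposure of the mec2-1 yeast strain, which is defective in DNA damage repair or cell cycle control.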

[6] = NCI Yeast Anticancer Drug Screen. Data for the rad14 strain (AID 159);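 note: 0% = growth of vehicle-treated control cultures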; conditions: S. cerevisiae rad14 strain growth inhibition, stronger effect = higher value
How it was run: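 Readout: yeast growth inhibition, referenced to vehicle-only cultures. Strain bears a defined alteration in DNA damage repair.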

[7] = NCI Yeast Anticancer Drug Screen. Data for the sgs1 mgt1 strain (AID 161);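 note: 0% = growth of cultures given vehicle only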; conditions: S. cerevisiae sgs1 mgt1 strain, stronger effect = higher value
How it was run: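 Percent growth inhibition was derived by comparing compound-exposed mutant yeast with vehicle-exposed cultures. The strain carries alterations in DNA damage repair.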

[8] = NCI Yeast Anticancer Drug Screen. Data for the CLN2oe strain (AID 163);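 note: 0% = growth of vehicle-only control cultures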; conditions: S. cerevisiae CLN2oe strain, stronger effect = higher value
How it was run: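 Compound-treated yeast; growth vs vehicle ctrl = % inhibition. Genetically altered strain (cell-cycle control).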

[9] = NCI Yeast Anticancer Drug Screen. Data for the cln2 rad14 strain (AID 165);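 note: 0% = growth equal to vehicle treated cultures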; conditions: S. cerevisiae cln2 rad14 strain, stronger effect = higher value
How it was run: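 Growth inhibition, relative to vehicle-treated controls, is the read-out. The test organism is a yeast strain with defined genetic alterations, cln2 rad14.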

[10] = NCI Yeast Anticancer Drug Screen. Data for the bub3 strain (AID 167); conditions: S. cerevisiae bub3 mutant strain, stronger effect = higher value
How it was run: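 Part of a panel of yeast mutants defective in DNA damage repair or cell cycle regulation. Each strain is grown with compound, and inhibition is calculated relative to solvent-treated cultures.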

[11] = NCI Yeast Anticancer Drug Screen. Data for the wt2 strain (AID 169);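 note: 0% = growth of vehicle-treated yeast cultures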; conditions: S. cerevisiae wt2 strain growth inhibition, stronger effect = higher value
How it was run: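 Compound exposure of yeast; growth compared with vehicle controls; inhibition reported.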

[12] = NCI Yeast Anticancer Drug Screen. Data for the mlh1 strain (AID 171);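 note: 0% = growth of vehicle-treated control cultures of the same strain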; conditions: S. cerevisiae mlh1 strain growth inhibition, stronger effect = higher value
How it was run: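 Compounds are applied to a genetically altered yeast strain, and its growth is compared with that of vehicle-treated cultures to give percent inhibition.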

[13] = NCI Yeast Anticancer Drug Screen. Data for the sgs1 strain (AID 173);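 note: 0% = growth of vehicle-only control cultures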; conditions: S. cerevisiae sgs1 mutant, stronger effect = higher value
How it was run: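 Compounds applied to genetically altered yeast; growth compared with vehicle-treated cultures to give % inhibition.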

[14] = NCI Yeast Anticancer Drug Screen. Data for the mlh1 rad18 strain (AID 175); conditions: S. cerevisiae mlh1 rad18 strain growth inhibition, stronger effect = higher value
How it was run: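 Cells of a genetically altered yeast strain, deficient in DNA damage repair, were treated with compound. Their growth was then compared with that of vehicle-treated cultures to give inhibition.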

[15] = NCI Yeast Anticancer Drug Screen. Data for the rad18 strain (AID 177); conditions: S. cerevisiae rad18 mutant growth inhibition, stronger effect = higher value
How it was run: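 Compounds are applied to a repair-deficient yeast strain, and growth is compared with that of vehicle-treated cultures to give percent inhibition.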

[16] = at 5.0 µM (retest, dose inferred, filed as 0.5)
[17] = at 50.0 µM (retest, dose inferred, filed as 5.0)

Q: Which growth inhibition ([1]; at 1.2 µM) does the source give for `CN(C)N=Nc1ccccc1C(=O)NC#N` here?
A: The growth inhibition was 8%.

Q: And the growth inhibition ([1]; at 3.7 µM)?
A: The growth inhibition was 0%.

Q: And the growth inhibition ([1]; at 11.0 µM)?
A: The growth inhibition was 83% (active).

Q: And the growth inhibition ([1]; at 33.0 µM)?
A: The growth inhibition was 98% (active).

Q: And the growth inhibition ([1]; at 100.0 µM)?
A: The growth inhibition was 98% (active).

Q: And the growth inhibition ([2]; at 1.2 µM)?
A: The growth inhibition was 7%.

Q: What about the growth inhibition ([2]; at 3.7 µM) of the same compound?
A: The growth inhibition was 0%.

Q: And the growth inhibition ([2]; at 11.0 µM)?
A: Its growth inhibition is 13%.

Q: And the growth inhibition ([2]; at 33.0 µM)?
A: Its growth inhibition is 98% (active).

Q: What about the growth inhibition ([2]; at 100.0 µM) of the same compound?
A: Its growth inhibition is 98% (active).

Q: And the growth inhibition ([3]; at 1.2 µM)?
A: The growth inhibition was -1%.

Q: And the growth inhibition ([3]; at 3.7 µM)?
A: Its growth inhibition is 20%.

Q: And the growth inhibition ([3]; at 11.0 µM)?
A: Its growth inhibition is 98% (active).

Q: What about the growth inhibition ([3]; at 33.0 µM) of the same compound?
A: The growth inhibition was 99% (active).

Q: And the growth inhibition ([3]; at 100.0 µM)?
A: Its growth inhibition is 98% (active).

Q: What about the growth inhibition ([4]; at 1.2 µM) of the same compound?
A: Its growth inhibition is -5%.

Q: And the growth inhibition ([4]; at 3.7 µM)?
A: Its growth inhibition is -14%.

Q: And the growth inhibition [4, 16]?
A: Its growth inhibition is 18%.

Q: And the growth inhibition ([4]; at 11.0 µM)?
A: Its growth inhibition is 97% (active).

Q: What about the growth inhibition ([4]; at 33.0 µM) of the same compound?
A: Its growth inhibition is 98% (active).

Q: And the growth inhibition [4, 17]?
A: The growth inhibition was 98% (active).

Q: And the growth inhibition ([4]; at 50.0 µM)?
A: The growth inhibition was 90% (active).

Q: What about the growth inhibition ([4]; at 100.0 µM) of the same compound?
A: Its growth inhibition is 94% (active).

Q: And the growth inhibition ([5]; at 1.2 µM)?
A: The growth inhibition was -12%.

Q: What about the growth inhibition ([5]; at 3.7 µM) of the same compound?
A: The growth inhibition was 0%.

Q: What about the growth inhibition [5, 16] of the same compound?
A: Its growth inhibition is 8%.

Q: And the growth inhibition ([5]; at 11.0 µM)?
A: Its growth inhibition is 97% (active).

Q: What about the growth inhibition ([5]; at 33.0 µM) of the same compound?
A: Its growth inhibition is 99% (active).

Q: What about the growth inhibition [5, 17] of the same compound?
A: Its growth inhibition is 99% (active).

Q: And the growth inhibition ([5]; at 50.0 µM)?
A: The growth inhibition was 91.5% (active).

Q: And the growth inhibition ([5]; at 100.0 µM)?
A: The growth inhibition was 95% (active).

Q: What about the growth inhibition ([6]; at 1.2 µM) of the same compound?
A: The growth inhibition was -17%.

Q: And the growth inhibition ([6]; at 3.7 µM)?
A: The growth inhibition was -14%.

Q: And the growth inhibition ([6]; at 11.0 µM)?
A: Its growth inhibition is 75% (active).

Q: And the growth inhibition ([6]; at 33.0 µM)?
A: The growth inhibition was 98% (active).

Q: And the growth inhibition ([6]; at 100.0 µM)?
A: The growth inhibition was 96% (active).

Q: What about the growth inhibition [7, 16] of the same compound?
A: Its growth inhibition is 36%.

Q: What about the growth inhibition [7, 17] of the same compound?
A: The growth inhibition was 53%.

Q: What about the growth inhibition ([7]; at 50.0 µM) of the same compound?
A: Its growth inhibition is 91.5% (active).

Q: What about the growth inhibition ([8]; at 1.2 µM) of the same compound?
A: Its growth inhibition is 23%.

Q: What about the growth inhibition ([8]; at 3.7 µM) of the same compound?
A: Its growth inhibition is 22%.

Q: What about the growth inhibition ([8]; at 11.0 µM) of the same compound?
A: The growth inhibition was 98% (active).

Q: What about the growth inhibition ([8]; at 33.0 µM) of the same compound?
A: The growth inhibition was 99% (active).

Q: What about the growth inhibition ([8]; at 100.0 µM) of the same compound?
A: Its growth inhibition is 99% (active).

Q: What about the growth inhibition [9, 16] of the same compound?
A: Its growth inhibition is 35%.

Q: And the growth inhibition [9, 17]?
A: Its growth inhibition is 67%.

Q: And the growth inhibition ([9]; at 50.0 µM)?
A: The growth inhibition was 89.8% (active).

Q: And the growth inhibition ([10]; at 1.2 µM)?
A: The growth inhibition was 13%.

Q: And the growth inhibition ([10]; at 3.7 µM)?
A: The growth inhibition was 10%.

Q: And the growth inhibition [10, 16]?
A: Its growth inhibition is 39%.

Q: And the growth inhibition ([10]; at 11.0 µM)?
A: Its growth inhibition is 98% (active).

Q: And the growth inhibition ([10]; at 33.0 µM)?
A: The growth inhibition was 99% (active).

Q: What about the growth inhibition [10, 17] of the same compound?
A: Its growth inhibition is 77% (active).

Q: And the growth inhibition ([10]; at 50.0 µM)?
A: Its growth inhibition is 90.2% (active).

Q: What about the growth inhibition ([10]; at 100.0 µM) of the same compound?
A: The growth inhibition was 99% (active).

Q: What about the growth inhibition ([11]; at 1.2 µM) of the same compound?
A: The growth inhibition was -8%.

Q: And the growth inhibition ([11]; at 3.7 µM)?
A: The growth inhibition was -1%.

Q: What about the growth inhibition ([11]; at 11.0 µM) of the same compound?
A: The growth inhibition was 98% (active).

Q: What about the growth inhibition ([11]; at 33.0 µM) of the same compound?
A: Its growth inhibition is 99% (active).

Q: What about the growth inhibition ([11]; at 100.0 µM) of the same compound?
A: Its growth inhibition is 99% (active).

Q: And the growth inhibition ([12]; at 1.2 µM)?
A: The growth inhibition was 1%.

Q: What about the growth inhibition ([12]; at 3.7 µM) of the same compound?
A: The growth inhibition was 4%.

Q: And the growth inhibition ([12]; at 11.0 µM)?
A: Its growth inhibition is 93% (active).

Q: What about the growth inhibition ([12]; at 33.0 µM) of the same compound?
A: The growth inhibition was 99% (active).

Q: And the growth inhibition ([12]; at 100.0 µM)?
A: The growth inhibition was 98% (active).

Q: And the growth inhibition ([13]; at 1.2 µM)?
A: The growth inhibition was -6%.

Q: And the growth inhibition ([13]; at 3.7 µM)?
A: The growth inhibition was -24%.

Q: And the growth inhibition ([13]; at 11.0 µM)?
A: Its growth inhibition is 98% (active).

Q: And the growth inhibition ([13]; at 33.0 µM)?
A: The growth inhibition was 98% (active).

Q: And the growth inhibition ([13]; at 100.0 µM)?
A: Its growth inhibition is 99% (active).

Q: What about the growth inhibition [14, 16] of the same compound?
A: Its growth inhibition is 5%.

Q: And the growth inhibition [14, 17]?
A: The growth inhibition was 98% (active).

Q: What about the growth inhibition ([14]; at 50.0 µM) of the same compound?
A: Its growth inhibition is 89.4% (active).

Q: What about the growth inhibition ([15]; at 1.2 µM) of the same compound?
A: The growth inhibition was 12%.

Q: And the growth inhibition ([15]; at 3.7 µM)?
A: The growth inhibition was 5%.

Q: What about the growth inhibition ([15]; at 11.0 µM) of the same compound?
A: The growth inhibition was 97% (active).

Q: What about the growth inhibition ([15]; at 33.0 µM) of the same compound?
A: The growth inhibition was 99% (active).

Q: What about the growth inhibition ([15]; at 100.0 µM) of the same compound?
A: Its growth inhibition is 95% (active).
